BAZ2B inh = inhibitors of human BAZ2B bromodomain; Potency, µM (highest dose often 114 µM), for inactives: top-dose activity change, negative = inhibition, hits mostly inhibitors; AlphaScreen BAZ2B-H3K14Ac peptide displacement; AID 504333; 360,000 tested, 4.4% active; also: % is scaled to controls: 0 for no effect and ±100 for the full control effect; nearly all actives have a fitted effect of over 60% in size
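BAZ2B 50 nM plus b-H3(5-23)K14Ac 50 nM, PBS pH 7.4/0.01% Tween-20, 30 min RT; compound added (max 110 uM), 30 min RT; streptavidin donor/Ni-chelate acceptor beads 10 ug/mL final, 20 min dark; AlphaScreen read.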
GLS inhibitor = glutaminase GLS (human) inhibition. 410,000 tested, 0.21% active. Potency, µM (top dose mostly 45.5 µM), without a hit: at the top dose activity change, negative = inhibition, usual class: inhibitors. GLS enzymatic activity, qHTS titration. O94925. AID 624170; also: % is scaled to controls: 0 for no effect and ±100 for the full control effect
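Assay buffer: 45 mM KH2PO4 pH 8.2, 0.02% Tween-20. hKGA acts on L-glutamine (1 mM solution added); product glutamate is reported by an oxidase/peroxidase Amplex Red coupling, with fluorescence taken at baseline and 30 min.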
G9a inh = blocks human histone lysine methyltransferase G9a | 350,000 tested, 8.8% active | G9a H3K9 monomethylation, AlphaScreen, 2 h | Potency, µM (series often up to 102 µM), without a hit: at the highest dose activity, negative = inhibition, hits mostly inhibitors | Q96KQ7; also: % is scaled to controls: 0 for no effect and ±100 for the full control effect; nearly all actives have a fitted effect of over 75% in size
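Enzyme 20 nM + cpd, 15 min RT; add b-H3K9 pep 500 nM / SAM 20 uM; 2 h RT; anti-H3K9me1 Ab 0.5 ug/mL + SA donor / anti-rabbit acceptor beads 20 ug/mL each, 10 min; AlphaScreen read.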
JMJD2A Tudor = blocks the human JMJD2A Tudor domain | 390,000 tested, 4.4% active | AlphaScreen JMJD2A-Tudor / H3K4me3 peptide binding | AID 504339 | Potency, µM (top dose mostly 114 µM), without a hit: at the highest dose activity change, negative = inhibition, usual class: inhibitors; also: % is scaled to controls: 0 for no effect and ±100 for the full control effect; nearly all actives have a fitted effect of over 50% in size
Target sequence (O75164 whole entry, looked up, the tested form may be a part): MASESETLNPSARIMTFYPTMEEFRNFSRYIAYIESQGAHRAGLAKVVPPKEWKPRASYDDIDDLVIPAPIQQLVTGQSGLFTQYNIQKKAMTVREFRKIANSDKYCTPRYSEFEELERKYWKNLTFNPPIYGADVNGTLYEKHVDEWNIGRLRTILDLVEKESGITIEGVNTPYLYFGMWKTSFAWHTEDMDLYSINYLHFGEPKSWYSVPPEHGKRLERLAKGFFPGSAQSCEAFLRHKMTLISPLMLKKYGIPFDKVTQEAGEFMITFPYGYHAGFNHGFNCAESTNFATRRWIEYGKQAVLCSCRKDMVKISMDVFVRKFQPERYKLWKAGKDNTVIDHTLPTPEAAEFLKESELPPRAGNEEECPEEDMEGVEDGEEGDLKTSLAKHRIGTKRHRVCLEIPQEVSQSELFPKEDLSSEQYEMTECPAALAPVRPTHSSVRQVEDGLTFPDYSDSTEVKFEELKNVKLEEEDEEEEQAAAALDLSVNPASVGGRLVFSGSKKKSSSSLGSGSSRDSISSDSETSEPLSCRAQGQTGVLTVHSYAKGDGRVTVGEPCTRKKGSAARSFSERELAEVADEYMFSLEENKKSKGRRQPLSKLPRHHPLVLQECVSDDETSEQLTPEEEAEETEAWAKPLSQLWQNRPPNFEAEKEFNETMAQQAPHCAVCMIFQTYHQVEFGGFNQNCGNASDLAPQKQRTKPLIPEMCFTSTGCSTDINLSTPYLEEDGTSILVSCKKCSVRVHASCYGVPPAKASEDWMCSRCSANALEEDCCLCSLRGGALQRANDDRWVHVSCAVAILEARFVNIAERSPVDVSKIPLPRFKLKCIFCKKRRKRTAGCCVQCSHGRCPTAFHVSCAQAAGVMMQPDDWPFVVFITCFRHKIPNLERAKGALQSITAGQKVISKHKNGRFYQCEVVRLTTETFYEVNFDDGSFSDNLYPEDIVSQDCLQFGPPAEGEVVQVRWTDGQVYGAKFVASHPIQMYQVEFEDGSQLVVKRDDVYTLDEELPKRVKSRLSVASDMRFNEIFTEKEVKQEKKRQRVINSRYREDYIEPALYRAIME
HP1b chromo inh = HP1-beta chromodomain-methylated histone interaction inhibition; P83916; AlphaScreen HP1-beta / biotin-H3K9me3 peptide binding; Potency, µM (top dose mostly 114 µM), for the others: at the top dose activity change, negative = inhibition, most hits filed as inhibitors; 390,000 tested, 0.56% active; AID 540317; also: nearly all actives have a fitted effect of over 70% in size
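Compound inhibition of the preformed complex between 50 nM HP1-beta and 50 nM biotinylated H3K9me3 peptide was read by AlphaScreen. Buffer was PBS pH 7.4 with 0.01% Tween-20. Incubations ran 30 min at room temperature, with 10 ug/mL donor/acceptor beads.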
An asterisk follows results filed as active; ? = inconclusive; · = not tested or not shown; [ ] = another dose, or the depositor's remark. Most compounds without a hit are left out; they make up all but 10% or so of the library. Calls follow the shape of the dose curve; as a rule, active = well fitted curve in the direction sought with a large enough effect; inconclusive = small, poorly fitted or top-dose-only effect, or another doubt; inactive = no such curve, though single readings can be large; an effect the other way counts as inactive or inconclusive. Potency is read from the fitted curve at half-maximal effect.

SMILES | BAZ2B inh | GLS inhibitor | G9a inh | JMJD2A Tudor | HP1b chromo inh
O=C1NCCc2c1[nH]c1c(Cl)ccc(Cl)c21 | -1% | 1% | 14% | -9% | 22%
Nc1cc(=O)[nH]c(SCc2csc(-c3ccccc3)n2)n1 | -1% | 10% | 14%[59 µM] | -9% | 10%
Cc1ccc(-c2nnc(SCC(=O)NCC3CCCO3)n2C)cc1 (stereo unspecified) | 7% | 8% | -42%[59 µM] | -9% | 7%
CC(=O)Nc1ccc2nc(CN3CCC(CO)(CCc4ccccc4)CC3)ccc2c1 | -33% | -2% | -39% | 32µM* | 10%
CC(=O)Nc1ccc(NC(=O)C(C)OC(=O)c2ccccc2NS(=O)(=O)c2cccs2)cc1 (stereo unspecified) | -13% | 2% | -17% | -6% | 27%
COc1ccc(C)cc1S(=O)(=O)NCC(c1ccc(N(C)C)cc1)N1CCc2ccccc21 (stereo unspecified) | 10µM* | 5% | 10µM* | 14µM* | ?
CCCCn1c(N)c(N(CCC(C)C)C(=O)C2CC(=O)N(c3cccc(SC)c3)C2)c(=O)[nH]c1=O (stereo unspecified) | -4% | -3% | 14µM* | -13% | 30%
CCCCCC[n+]1c(-c2ccc(Cl)cc2Cl)csc1Nc1ccccc1 | ? | 5% | ? | ? | -12%
O=C(c1ccccc1-c1nc2ccccc2[nH]1)N1CCOCC1 | -3% | 4% | 6%[12.7 µM] | -5% | 27%
S=C(NCCc1ccccc1)Nc1cccc2cnccc12 | ? | 0% | 50µM* | -30% | -8%
CCc1oc(C(=O)O)cc1CN(CC)CC | -19% | 0% | -27%[59 µM] | 32µM* | -2%
Cc1ccc2cc(C(c3nnnn3Cc3ccccc3)N3CCc4ccccc43)c(=O)[nH]c2c1C (stereo unspecified) | 6% | -8% | 20µM* | -21% | 45%
CC(C)C[C@@H](CNCC(=O)[C@H](C)NC(=O)c1[nH]cnc1C(=O)N[C@@H](C)CN)NC(=O)c1nc[nH]c1C(=O)N[C@@H](Cc1ccccc1)C(=O)O | · | 0% | · | 79µM* | 14%
COc1ccc(NC2=CC(=O)N(C)C2=O)cc1 | -13% | 0% | -23%[59 µM] | -15% | 32%
CCCCC(=O)Nc1sc2c(c1C#N)CC(C)(C)OC2 | 9% | ? | 13% | 45µM* | 10%
NNc1nc2c(Cl)c(Cl)ccc2s1 | 50µM* | 20% | ? | 10µM* | -34%
O=C(O)c1cccc(-n2cccc2C=C2C(=O)c3ccccc3C2=O)c1 | ? | -10% | 50µM* | ? | -8%
O=C(Cc1c[nH]c2ccccc12)Nc1ccc(N2CCOCC2)cc1 | ? | 0% | 22µM* | ? | 0%
c1c2c(cc3sc(N4CCOCC4)nc13)OCO2 | -9% | 15% | -50%[2.33 µM] | ? | ?
COc1ccccc1/C=C(/C(=O)OCC(N)=O)c1ccccc1 | -1% | -3% | 8%[59 µM] | -18% | 14%
Cc1ccc(NC(=O)CSc2nnc3c(n2)[nH]c2ccccc23)cc1 | -1% | -5% | 20% | -8% | 19%
CCn1c(SCC(=O)Nc2c(C)cccc2C)nnc1-c1nonc1NC(C)=O | -22% | -12% | 19%[59 µM] | 2% | 50%
N#CCCN(Cc1cccnc1)C(=O)Nc1ccccc1 | 5% | -2% | -18%[12.7 µM] | -26% | 9%
CCOC(=O)C1=NN(N=O)C2(CC(=O)N(c3cc(C)cc(C)c3)C2=O)C1 (stereo unspecified) | -9% | -6% | 4.5µM* | -34% | 10%
COc1cc(Br)cc(CN2CCN(C/C=C/c3ccccc3)CC2)c1O | 40µM* | -1% | 40µM* | ? | 8%
SMILES | BAZ2B inh | GLS inhibitor | G9a inh | JMJD2A Tudor | HP1b chromo inh
O=[N+]([O-])c1ccc(S(=O)(=O)NCC(c2cccnc2)N2CCc3ccccc3C2)cc1 (stereo unspecified) | ? | -8% | 50µM* | -25% | 6%
Cc1cc(NC(=O)CCC(=O)N(CC2CCCO2)C(C(=O)NC2CCCC2)c2cccnc2)no1 (stereo unspecified) | 1%[57.1 µM] | 23% | -8%[12.7 µM] | ? | ?
CC1=C([N+](=O)[O-])C(c2cccc(Br)c2)C2=C(N1)c1ccccc1C2=O (stereo unspecified) | 14µM* | 6% | -21%[2.33 µM] | 16µM* | ?
O=C(O)CCC(=O)NNC(=O)c1cccc(Cl)c1 | -4% | 0% | ? | 5% | 23%
CCCCC(CC)C1OCC(CN2CCCC2)O1 (stereo unspecified) | -5% | -1% | -5%[59 µM] | 10% | 20%
CC(C)(C)NC(=O)/C(=C/c1ccco1)c1ccccc1 | ? | 6% | 30%[0.501 µM] | 5% | 22%
COc1ccc(CCN(C)C/C=C/c2ccccc2[N+](=O)[O-])cc1OC | ? | 6% | · | 22µM* | -18%
CCN(CC)C(=O)CCSc1nnc(-c2ccncc2)o1 | -6% | -1% | -8%[59 µM] | -15% | 45%
CCOC(=O)c1cc(S(=O)(=O)N2CCN(c3ccccc3F)CC2)[nH]n1 | ? | 0% | 16µM* | -30% | 11%[57 µM]
O=C(O)c1ccc(-c2ccc(-c3ccccc3)cc2)o1 | · | · | 35µM* | · | ·
Cn1c(=O)c2c(nc(CN3CCN(C(=O)c4ccco4)CC3)n2Cc2ccccc2F)n(C)c1=O | 4% | 5% | ? | -17% | 24%
NC1=NN(c2c(Cl)cc(Cl)cc2Cl)C(=O)C1 | · | 13% | · | -8% | 30%
C=CCn1c(SCC(=O)c2cccs2)nnc1-c1cccc(OC)c1 | 0% | 26% | ? | 89µM* | 26%
COc1cc(OC)c(/C=N/NC(=O)Cn2nc([N+](=O)[O-])cc2C)c(OC)c1 | -10% | 61% | 1% | 5% | 15%
CC1=NN(c2cccc(C(=O)O)c2)C(=O)/C1=C\C=C/c1ccccc1 | ? | 16µM* | 40µM* | ? | ?
CCc1ccc(-c2csc(-c3c[nH]c4ccccc34)n2)cc1 | -37% | 1% | -23%[59 µM] | -28% | ?
O=S(=O)(NCc1ccccn1)C(F)(F)F | 50µM* | 1% | · | 5µM* | 36%
O=C(O)c1ccc(-c2ccccc2C(F)(F)F)o1 | ? | -2% | 18%[59 µM] | -14% | 1%
O=C(O)c1cc(-c2ccccc2)on1 | 2% | 2% | 4%[12.7 µM] | -7% | 17%
Cc1c(NCc2cc(Cl)ccc2O)c(=O)n(-c2ccccc2)n1C | -3% | 25% | 26% | -11% | 26%
C/C(=N\NC(N)=S)c1ccc2c(c1)OCCO2 | -3% | -15% | · | -15% | 9%

From PubChem
